# About 240 (0.075%) of roughly 320,000 compounds were called active.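 The calls were made as follows: active = inhibition at or above 25%, using the most active replicate where run in duplicate; inactive = inhibition below 25%.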 The list comes from a sample in which actives are over-represented; it also holds similar structures and randomly drawn compounds.
# Target: Serine/threonine-protein kinase 33 (Homo sapiens) (UniProt Q9BYT3)
# Assay: inhibitors of purified STK33 kinase, primary screen, biochemical, ADP-Glo luminescence, homogeneous, cell-free (AID 2661)
# Conditions: purified STK33, MBP phosphorylation, at 10 µM, hits give high values
# Serine/threonine-protein kinase 33 (Homo sapiens), sequence (Q9BYT3 whole entry, looked up): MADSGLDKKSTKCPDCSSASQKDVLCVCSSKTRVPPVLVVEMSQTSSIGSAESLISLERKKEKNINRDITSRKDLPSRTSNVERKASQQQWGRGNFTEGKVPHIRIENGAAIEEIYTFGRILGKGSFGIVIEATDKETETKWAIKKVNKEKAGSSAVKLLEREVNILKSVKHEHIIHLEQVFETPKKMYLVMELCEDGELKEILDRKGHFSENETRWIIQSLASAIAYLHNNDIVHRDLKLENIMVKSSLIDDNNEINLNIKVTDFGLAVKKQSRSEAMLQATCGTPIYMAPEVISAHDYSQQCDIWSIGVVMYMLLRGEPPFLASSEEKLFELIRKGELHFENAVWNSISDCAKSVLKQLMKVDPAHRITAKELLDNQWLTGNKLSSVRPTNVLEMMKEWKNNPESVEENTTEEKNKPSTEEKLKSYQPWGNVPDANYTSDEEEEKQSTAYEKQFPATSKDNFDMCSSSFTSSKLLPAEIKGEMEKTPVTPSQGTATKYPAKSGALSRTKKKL
row,SMILES,inhibition
1,CCc1cccc(CC)c1NC(=S)Nc1ccc2cn[nH]c2c1,24.8% (inactive)
2,COc1ccc(OC)c(NC(=O)COC(=O)Cc2ccsc2)c1,0.647% (inactive)
3,CCN(C[C@H]1N[C@@](CC)(C(=O)OC)[C@H]2C(=O)N(C)C(=O)[C@@H]12)C(=O)Nc1ccc(F)cc1,-1.58% (inactive)
4,CC(=NNC(=O)c1ccc2nc[nH]c2c1)c1ccc(Br)cc1,-0.319% (inactive)
5,O=S(=O)(Nc1ncnc2sccc12)c1cccc(F)c1,-0.694% (inactive)
6,O=C1N=C(N2CCCC2)S/C1=C\c1cccc(Br)c1,-0.704% (inactive)
7,COc1cc(NC(=O)COC(=O)c2ccc([N+](=O)[O-])s2)cc(OC)c1OC,-0.723% (inactive)
8,COc1cc(N=Cc2c(O)[nH]c3ccccc23)cc(OC)c1OC,58.4% (active)
9,CC(C)CC1NC(=O)c2cc(Cl)ccc2-n2c1nc1ccccc1c2=O (centres undefined),-0.406% (inactive)
10,O=C(Nc1cccc(S(=O)(=O)NC2=NCCC2)c1)c1ccc(F)cc1F,-1.19% (inactive)
11,O=C(COC(=O)c1cc(S(=O)(=O)N2CCOCC2)ccc1F)NC1CC1,-1.08% (inactive)
12,O=C1NC[C@@H](c2ccccc2)OC(=O)[C@H](Cc2ccc(F)cc2)CC/C=C/C[C@H]1CC(=O)N(CCO)Cc1ccccc1,-2.42% (inactive)
13,Cc1ccc(S(=O)(=O)Nc2ccc(F)c(S(=O)(=O)N3CCOCC3)c2)cc1,-2.74% (inactive)
14,C[C@H](CO)N1C[C@H](C)[C@@H](CN(C)S(=O)(=O)c2ccc(F)cc2)Oc2ccc(NC(=O)CCC(F)(F)F)cc2C1=O,-3.43% (inactive)
15,CSCCC1NC(=O)N(CC(=O)Nc2cccc(S(=O)(=O)N3CCCCCC3)c2)C1=O (centres undefined),-1.42% (inactive)
16,COc1cc(/C=C/C(=O)OCC(=O)NCCCc2ccccc2)ccc1O,-0.517% (inactive)
17,O=C(CCc1ccc(S(=O)(=O)N2CCOCC2)cc1)OCC(=O)c1ccc(Br)cc1,2.88% (inactive)
18,Oc1ccc(N=Cc2sc3ccccc3c2Cl)cc1,1.25% (inactive)
19,CC(Oc1ccc2c(-c3ccccc3)cc(=O)oc2c1)C(=O)NC(Cc1c[nH]c2ccccc12)C(=O)O (centres undefined),-3% (inactive)
20,CCCc1cc(=O)[nH]c(SCC(=O)Nc2ccc(S(=O)(=O)N3CCCC3)cc2)n1,-1.05% (inactive)
21,C=CC[C@@H](CC(=O)N[C@@H](CO)Cc1ccccc1)C(=O)N[C@H](COC(=O)[C@H](CC=C)CC(=O)OC(C)(C)C)Cc1ccccc1,-0.409% (inactive)
22,O=C(CN1C(=O)NC2(CCCCCC2)C1=O)Nc1ccc([N+](=O)[O-])cc1,-2.25% (inactive)
23,O=C(COc1ccc(Br)cc1F)NCC1(N2CCCCC2)CCCCC1,-1.07% (inactive)
24,CC(OC(=O)c1ccc(Cl)cc1O)C(=O)NCCC1=CCCCC1 (centres undefined),-0.652% (inactive)
